Source: PubChem
A selection: hits, their analogues and other compounds. The true share with any hit is near 12%.
Sfp PPTase inh = inhibitors of Bacillus subtilis Sfp phosphopantetheinyl transferase; Q9F4F7; Biochemical Sfp PPTase activity, qHTS; Potency, µM, inactives show largest response in the series, negative = inhibition, hits mostly inhibitors; hit rate 3.5% among 310,000;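 further: the enzyme is Sfp with the accession as filed and its product quenches rhodamine fluorescence; 0% = enzyme reaction without inhibitor and -100% = no enzyme wells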
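Compounds were incubated with enzyme (final 15 nM) for 15 min at room temperature before substrate addition started the reaction. Fluorescence at 525 nm excitation, 598 nm emission was recorded immediately and after 30 minutes.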
JMJD2A Tudor inh = blocks the human JMJD2A Tudor domain; AlphaScreen JMJD2A-Tudor / H3K4me3 peptide binding; hit rate 4.4% among 390,000; Potency, µM (doses to about 114 µM), for the others: at the top dose activity change, negative = inhibition, most hits filed as inhibitors; O75164; further: on the % scale 0 is the no-effect control and ±100 the full control effect; nearly all actives have a fitted effect of over 50% in size
HP1b chromo inh = blocks HP1-beta chromodomain binding to methylated histone tails; P83916; hit rate 0.56% among 390,000; Potency, µM (titrated, usually from 114 µM), without a hit: at the highest dose activity change, negative = inhibition, usual class: inhibitors; AlphaScreen HP1-beta / biotin-H3K9me3 peptide binding; further: nearly all actives have a fitted effect of over 70% in size
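Compound inhibition of the preformed complex between 50 nM HP1-beta and 50 nM biotinylated H3K9me3 peptide was read by AlphaScreen. Buffer was PBS pH 7.4 with 0.01% Tween-20. Incubations ran 30 min at room temperature, with 10 ug/mL donor/acceptor beads.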
G9a inh = G9a (human) methyltransferase inhibition. Potency, µM (highest dose often 102 µM), without a hit: top-dose activity, negative = inhibition, usual class: inhibitors. G9a H3K9 monomethylation, AlphaScreen, 2 h. Q96KQ7. hit rate 8.8% among 350,000; further: on the % scale 0 is the no-effect control and ±100 the full control effect; nearly all actives have a fitted effect of over 75% in size
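Signal arises when biotinylated H3K9 peptide, once monomethylated, bridges streptavidin donor and antibody-captured acceptor beads. Enzyme at 20 nM was preincubated 15 min with test compounds; peptide 500 nM and SAM 20 uM then reacted for 2 h.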
L3MBTL1 block = inhibitors of human L3MBTL1 | AID 485360 | Q9Y468 | AlphaScreen L3MBTL1–H3K9me1 peptide binding | hit rate 0.66% among 230,000 | Potency, µM (top dose mostly 57.1 µM), inactives show at the highest dose activity, negative = inhibition, most hits filed as inhibitors; further: on the % scale 0 is the no-effect control and ±100 the full control effect; nearly all actives have a fitted effect of over 60% in size
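Displacement of a biotinylated histone H3(1-15) peptide monomethylated at Lys9 (75 nM) from L3MBTL1 (50 nM) was measured by AlphaScreen after a 30 min room-temperature compound incubation; cefsulodin titration served as intraplate control.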
BAZ2B inh = inhibitors of human BAZ2B bromodomain; Potency, µM (series often up to 114 µM), without a hit: at the highest dose activity change, negative = inhibition, hits mostly inhibitors; Q9UIF8; AlphaScreen BAZ2B-H3K14Ac peptide displacement; hit rate 4.4% among 360,000; further: on the % scale 0 is the no-effect control and ±100 the full control effect; nearly all actives have a fitted effect of over 60% in size
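Inhibition is scored as reduced AlphaScreen emission. The BAZ2B/b-H3(5-23)K14Ac complex (50 nM each) in PBS pH 7.4, 0.01% Tween-20 meets compound (up to 110 uM) for 30 min at RT before bead addition.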
Active calls of the source: *; ? = inconclusive; / = not tested or not shown; [ ] = another dose, or the depositor's remark. The call rests on the fitted dose curve; in most records, active means well fitted curve in the direction sought with a large enough effect; inconclusive means small, poorly fitted or top-dose-only effect, or another doubt; inactive means no such curve, though single readings can be large; an effect the other way counts as inactive or inconclusive. Potency means the concentration at half of the fitted maximal effect.

SMILES	Sfp PPTase inh	JMJD2A Tudor inh	HP1b chromo inh	G9a inh	L3MBTL1 block	BAZ2B inh
CSc1nsc(/C=C/Nc2ccc(O)cc2C)c1C#N	-78%	50µM*	-34%	7.9µM*	-30%	40µM*
O=C(CSc1nc2ccccc2nc1Cc1ccc(Cl)cc1)N1CCCc2ccccc21	/	-14%	27%[57 µM]	9%[59 µM]	/	9%
CCN(c1ccc(NC(=O)COC(=O)C2CCN(c3ccc(C(F)(F)F)cn3)CC2)cc1)C(C)C	/	10µM*	?	/	/	/
COCc1nnc(NC(=O)c2ccc(Cl)cc2[N+](=O)[O-])s1	-3%	-9%	-8%	16µM*	11%	5%
COc1c(N)c2ccccc2[nH]c1=O	13µM*	-7%	24%	?	8%	1%
Cc1cc(F)ccc1NC(=O)C(c1ccccc1)N1Cc2ccccc2C1=O (centres undefined)	/	-13%	15%	1%[59 µM]	/	4%
CCOC(=O)C1CCN(C(=O)Cn2cnc3sc(C)c(S(=O)(=O)N4CCC(C)CC4)c3c2=O)CC1	7%	-10%	5%	11%	/	0%
COc1ccc2c(c1)c1ncn(Cc3ccco3)c(=O)c1n2C	18µM*	-20%[57.1 µM]	29%	1%[0.501 µM]	14%	56%
C#CCOCCOCCOCCNc1nc(N2CCN(C(=O)[C@H](CCCCN)n3cc([C@@H](N)CC(C)C)nn3)CC2)nc(N2CCN(C(=O)[C@H](CCCCN)n3cc([C@@H](N)CC(C)C)nn3)CC2)n1	6%	-35%	26%	?	-6%	?
N#CC(C(=O)c1ccco1)c1ccccn1 (centres undefined)	19%	-24%	17%	35µM*	1%	4%
O=C(NCC1CCCO1)c1nc2c(nnn2Cc2ccc(F)cc2)c(=O)[nH]1 (centres undefined)	-15%	?	27%	50µM*	5%	-17%
COc1ccc(CCNC(=O)c2ccc3c(c2)N(Cc2c(F)cccc2Cl)C(=O)CS3)cc1OC	/	-2%	48%	1%[59 µM]	/	-31%
Cc1ccc(S(=O)(=O)N2CCN(C)CC2)cc1[N+](=O)[O-]	2%	-17%	22%	-35%[59 µM]	2%	-6%
CCOC(=O)c1ccc(NC(=O)CCc2c(C)nc3c(c(C)nn3-c3ccccc3)c2C)cc1	/	?	16%	3%[59 µM]	/	-1%
CCc1ccc(S(=O)(=O)c2cnc3ccc(OC)cc3c2N2CCCC(C)C2)cc1 (centres undefined)	/	-8%	24%	-11%[59 µM]	/	-12%
CCOc1ccc(CCNC(=O)Cn2ncc3c([nH]c4ccccc43)c2=O)cc1OCC	/	-11%	22%	10%[59 µM]	/	4%
CCc1cccc(NC(=O)CCS(=O)(=O)c2cc3c(cc2C)NC(=O)CO3)c1	7%	-2%	33%	/	-1%	-4%
Cn1c(CSCc2ccc(Cl)cc2)n[nH]c1=S	13%	?	6%	10µM*	3%	-22%
Cc1ccc(S(=O)(=O)N2CC(O)C[C@H]2C(=O)OCC(=O)Nc2ccc(N3CCCCC3)cc2)cc1C (some centres undefined)	/	45µM*	?	6.3µM*	?	40µM*
CN(C)c1ccc(NC(=O)CCN2CCN(c3ccccn3)CC2)cc1	-5%	-32%	3%	50µM*	/	-29%
COc1cc(C(C)=O)ccc1OCC(=O)Nc1cc(Cl)ccc1-n1cncn1	/	-16%	24%	-1%	3%	5%
NC(=O)c1c(NC(=S)Nc2ccc(F)cc2)sc2c1CCCC2	22µM*	-4%	-5%	22µM*	2%	-21%
O=C(NNC(=O)c1cc2cc3ccccc3nc2s1)c1cccc(Cl)c1	7%	50µM*	-25%	32µM*	-8%	-38%
CC(C)(C)OC(=O)N1CCC(c2c(C(=O)Nc3ccc4c(c3)OCCO4)cnn2-c2ccc(Cl)cc2)CC1	/	-24%	62%	-27%[59 µM]	/	-5%[57.1 µM]
Cn1cccc1/C=N/NC(=O)C(O)c1ccccc1 (centres undefined)	1%	-28%	28%	/	/	-33%
CSCCC(NC=C1C(=O)OC(C)(C)OC1=O)C(=O)O (centres undefined)	-16%	79µM*	15%	-11%	?	-30%
Cc1cccc(Oc2nc3c(c(=O)n(C)c(=O)n3C)n2Cc2ccccc2)c1C	/	8%	37%	0%[59 µM]	/	-4%
